The values that follow come from article PMC5540273 (PLoS ONE, 2017).
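Note: KINOMEscan kinase panel screen.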

The test system of one assay is CDK8. Conditions: concentration: 1 μM,replicates: in singlicate; n = 1.
As to `Cc1cc(C(=O)Nc2ccc(Oc3ccc4nc(NC(=O)C5CC5)cn4n3)cc2)nn1-c1ccccc1`, the “%Inh” value is on record as 41%.

Turning to `CN(C)CC(O)COc1ccc(Nc2nccc(-c3cnn4nc(N5CCOCC5)ccc34)n2)cc1` (stereo not drawn) [GW767488], the “%Inh” value came to 10%.

In the case of `CCN(CC)CCOc1ccc(Nc2ncc3cc(-c4c(Cl)cccc4Cl)c(=O)n(C)c3n2)cc1` [SB-601273], the “%Inh” value is given as 99%.

`Cc1cc2cn[nH]c2cc1-c1cccc2c(N)c(C(N)=O)nnc12`: the “%Inh” value is on record as 10%.

Take `O=C(NCCNc1ccnc(NCc2ccc(F)cc2)n1)c1cc2ccccc2s1` [GSK1379944]: the “%Inh” value amounted to 13%.

In the case of `COc1ccc(C[C@@H](CN)NC(=O)c2cc(Br)c(-c3ccnc4[nH]ccc34)s2)cc1.Cl.Cl` [GSK1389063], the “%Inh” value is 27%.

Consider `CN(C)CCOc1ccc(-c2cc(-c3c[nH]nc3-c3ccccn3)ccn2)cc1` [GW835314], for which the “%Inh” value is recorded as 2%.

`Cl.Cl.NC[C@H](CC1CCCCC1)NC(=O)c1cc(Br)c(-c2ccnc3[nH]ccc23)s1` [GSK1581427]: the “%Inh” value is 0%.

For `Cl.Oc1cc(-c2nc(-c3ccccc3)[nH]c2-c2ccncc2)ccc1Cl` [SB-386023], the “%Inh” value came to 0%.

As to `Cc1ccc2c(-c3ccncc3)c(-c3ccc(F)cc3)nn2c1.Cl` [GW461484], the “%Inh” value came out at 41%.

Turning to `Nc1nc(Nc2ccccc2)cc(-c2ccc3c(N)n[nH]c3c2)n1` [GSK2225749], the “%Inh” value came to 17%.

For the molecule `C[C@@H](Oc1cc(-c2cnn(C3CCNCC3)c2)cnc1N)c1c(Cl)ccc(F)c1Cl`, the “%Inh” value is recorded as 0%.

`C=CC(=O)Nc1cc2c(Nc3ccc(F)c(Cl)c3)ncnc2cc1OCCCN1CCOCC1` [GW781483]: the “%Inh” value stood at 33%.

For `Cc1ccc(-n2nc(C(C)(C)C)cc2NC(=O)Nc2ccc(OCCN3CCOCC3)c3ccccc23)cc1` [GW839464], the “%Inh” value is given as 72%.

As to `CC(C)Nc1cc(-c2ccc3c(N)n[nH]c3c2)nc(N)n1` [GSK2221681], the “%Inh” value was 0%.

On to `Cl.Cl.NC[C@H](Cc1ccc(C(F)(F)F)cc1)NC(=O)c1cc(Br)c(-c2ccnc3[nH]ccc23)s1` [GSK1487252], for which the “%Inh” value is 17%.

For `CCN(CC)CCCCNc1ncc2cc(-c3c(Cl)cccc3Cl)c(NC(=O)NC(C)(C)C)nc2n1`, the “%Inh” value turned out to be 4%.

With `C[C@@H]1CCN(C(=O)CC#N)C[C@@H]1N(C)c1ncnc2[nH]ccc12`, the “%Inh” value is on record as 1%.

With `Cc1n[nH]c2ccc(-c3cc(OC[C@@H](N)Cc4ccccc4)cnc3-c3ccoc3)cc12.O=C(O)C(F)(F)F.O=C(O)C(F)(F)F` [GSK507358], the “%Inh” value was 26%.

With `O=C(NCCCN1CCOC1=O)c1cnc(NCc2cc(Cl)ccc2Cl)nc1NC1CCCC1`, the “%Inh” value is listed as 17%.

For `Cl.Cl.Nc1nc(-c2ccc3c(N)n[nH]c3c2)cc(N2CCCC(NC(=O)c3ccccc3)C2)n1` (stereo not drawn) [GSK2286775], the “%Inh” value amounted to 11%.

`Cc1occc1-c1nc(N)c(OC[C@@H](N)Cc2c[nH]c3ccccc23)cc1-c1cc2c(C)n[nH]c2cn1` [GSK1660450]: the “%Inh” value is 0%.

Take `CCn1c(-c2nonc2N)nc2c(C#CC(C)(C)O)nc(OCCN)cc21.Cl.Cl` [GSK902056]: the “%Inh” value stood at 17%.

On to `CNC(=O)c1ccccc1Sc1ccc2c(/C=C/c3ccccn3)n[nH]c2c1`, for which the “%Inh” value stood at 30%.

Consider `CC(C)N1C(=O)Cc2cc(Nc3ncc(C(F)(F)F)c(NCc4cccc(S(C)(=O)=O)c4)n3)ccc21`, for which the “%Inh” value was 0%.

Take `C[C@H]1Oc2cc(cnc2N)-c2c(nn(C)c2C#N)CN(C)C(=O)c2ccc(F)cc21`: the “%Inh” value turned out to be 0%.

Take `NC(=O)c1cc(-c2ccccc2)cc2c(C3CCNCC3)c[nH]c12` [GSK301362]: the “%Inh” value was 0%.

A further assay has as its system CDK9. Conditions: concentration: 1 μM,replicates: in singlicate; n = 1.
As to `Cc1cc(C(=O)Nc2ccc(Oc3ccc4nc(NC(=O)C5CC5)cn4n3)cc2)nn1-c1ccccc1`, the “%Inh” value is recorded as 21%.

Regarding `CN(C)CC(O)COc1ccc(Nc2nccc(-c3cnn4nc(N5CCOCC5)ccc34)n2)cc1` (stereo not drawn) [GW767488], the “%Inh” value stood at 49%.

`CCN(CC)CCOc1ccc(Nc2ncc3cc(-c4c(Cl)cccc4Cl)c(=O)n(C)c3n2)cc1` [SB-601273]: the “%Inh” value worked out at 20%.

For the molecule `Cc1cc2cn[nH]c2cc1-c1cccc2c(N)c(C(N)=O)nnc12`, the “%Inh” value was found to be 5%.

Regarding `O=C(NCCNc1ccnc(NCc2ccc(F)cc2)n1)c1cc2ccccc2s1` [GSK1379944], the “%Inh” value is reported as 0%.

`COc1ccc(C[C@@H](CN)NC(=O)c2cc(Br)c(-c3ccnc4[nH]ccc34)s2)cc1.Cl.Cl` [GSK1389063]: the “%Inh” value is 37%.

Regarding `CN(C)CCOc1ccc(-c2cc(-c3c[nH]nc3-c3ccccn3)ccn2)cc1` [GW835314], the “%Inh” value came out at 0%.

In the case of `Cl.Cl.NC[C@H](CC1CCCCC1)NC(=O)c1cc(Br)c(-c2ccnc3[nH]ccc23)s1` [GSK1581427], the “%Inh” value stood at 5%.

With `Cl.Oc1cc(-c2nc(-c3ccccc3)[nH]c2-c2ccncc2)ccc1Cl` [SB-386023], the “%Inh” value came to 0%.

For `Cc1ccc2c(-c3ccncc3)c(-c3ccc(F)cc3)nn2c1.Cl` [GW461484], the “%Inh” value amounted to 0%.

Take `Nc1nc(Nc2ccccc2)cc(-c2ccc3c(N)n[nH]c3c2)n1` [GSK2225749]: the “%Inh” value was 0%.

Regarding `C[C@@H](Oc1cc(-c2cnn(C3CCNCC3)c2)cnc1N)c1c(Cl)ccc(F)c1Cl`, the “%Inh” value was 12%.

As to `C=CC(=O)Nc1cc2c(Nc3ccc(F)c(Cl)c3)ncnc2cc1OCCCN1CCOCC1` [GW781483], the “%Inh” value was found to be 0%.

As for `Cc1ccc(-n2nc(C(C)(C)C)cc2NC(=O)Nc2ccc(OCCN3CCOCC3)c3ccccc23)cc1` [GW839464], the “%Inh” value was 0%.

Take `CC(C)Nc1cc(-c2ccc3c(N)n[nH]c3c2)nc(N)n1` [GSK2221681]: the “%Inh” value is listed as 0%.

Turning to `Cl.Cl.NC[C@H](Cc1ccc(C(F)(F)F)cc1)NC(=O)c1cc(Br)c(-c2ccnc3[nH]ccc23)s1` [GSK1487252], the “%Inh” value was found to be 0%.

Turning to `CCN(CC)CCCCNc1ncc2cc(-c3c(Cl)cccc3Cl)c(NC(=O)NC(C)(C)C)nc2n1`, the “%Inh” value worked out at 0%.

For the molecule `C[C@@H]1CCN(C(=O)CC#N)C[C@@H]1N(C)c1ncnc2[nH]ccc12`, the “%Inh” value was 0%.

For `Cc1n[nH]c2ccc(-c3cc(OC[C@@H](N)Cc4ccccc4)cnc3-c3ccoc3)cc12.O=C(O)C(F)(F)F.O=C(O)C(F)(F)F` [GSK507358], the “%Inh” value is listed as 0%.

As for `O=C(NCCCN1CCOC1=O)c1cnc(NCc2cc(Cl)ccc2Cl)nc1NC1CCCC1`, the “%Inh” value amounted to 5%.

With `Cl.Cl.Nc1nc(-c2ccc3c(N)n[nH]c3c2)cc(N2CCCC(NC(=O)c3ccccc3)C2)n1` (stereo not drawn) [GSK2286775], the “%Inh” value turned out to be 0%.

As to `Cc1occc1-c1nc(N)c(OC[C@@H](N)Cc2c[nH]c3ccccc23)cc1-c1cc2c(C)n[nH]c2cn1` [GSK1660450], the “%Inh” value amounted to 22%.

`CCn1c(-c2nonc2N)nc2c(C#CC(C)(C)O)nc(OCCN)cc21.Cl.Cl` [GSK902056]: the “%Inh” value was determined as 0%.

As for `CNC(=O)c1ccccc1Sc1ccc2c(/C=C/c3ccccn3)n[nH]c2c1`, the “%Inh” value worked out at 0%.

`CC(C)N1C(=O)Cc2cc(Nc3ncc(C(F)(F)F)c(NCc4cccc(S(C)(=O)=O)c4)n3)ccc21`: the “%Inh” value is on record as 19%.

For `C[C@H]1Oc2cc(cnc2N)-c2c(nn(C)c2C#N)CN(C)C(=O)c2ccc(F)cc21`, the “%Inh” value is 1%.

As for `NC(=O)c1cc(-c2ccccc2)cc2c(C3CCNCC3)c[nH]c12` [GSK301362], the “%Inh” value turned out to be 0%.
